Screening results (PubChem)
Compounds with a hit are over-represented: about 18% of the library has one in this group of screens.
GCN5L2 inh: blocks human GCN5L2 histone acetyltransferase; GCN5L2 HAT assay, ThioGlo1 CoA-SH fluorescence; Potency, µM (doses to about 58.9 µM), for the others: at the top dose activity change, negative = inhibition, usual class: inhibitors; actives 0.21% (n = 390,000); AID 504327
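Titration-based screen in which CoA formation is detected via maleimide probe ThioGlo1 (50uM) turning fluorescent on thiol reaction; substrates H3(1-25) 75uM and acetyl-CoA 70uM, GCN5L2 20nM, 20 min incubation at room temperature.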
DT40 TDP1 no CPT: qHTS for Inhibitors of human tyrosyl-DNA phosphodiesterase 1 (TDP1): qHTS in cells in absence of CPT. actives 15% (n = 420,000). DT40 Tdp1-/- hTDP1 cells, no CPT, ATP luminescence, 48 h. AID 686978, 2013. Potency, µM (titrated, usually from 46.2 µM), for the others: at the highest dose activity change, negative = growth inhibition, actives largely listed as inhibitors; also: nearly all actives have a fitted effect of over 55% in size
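Stably hTDP1-transfected Tdp1-null chicken DT40 cells were treated with library compounds minus camptothecin and grown for at least 48 hr at 37 °C, after which cellular ATP was quantified by luminescence.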
PLK1 PBD inh: inhibitors of human PLK1 polo-box domain binding | Plk1 PBD binding of FITC phosphopeptide, fluorescence polarization | Potency, µM, without a hit: max response, negative = inhibition, actives largely listed as inhibitors | actives 2.8% (n = 360,000) | AID 720504; also: series mostly up to about 57 µM; nearly all actives have a fitted effect of over 65% in size
Target sequence (P53350 whole entry, looked up, the tested form may be a part): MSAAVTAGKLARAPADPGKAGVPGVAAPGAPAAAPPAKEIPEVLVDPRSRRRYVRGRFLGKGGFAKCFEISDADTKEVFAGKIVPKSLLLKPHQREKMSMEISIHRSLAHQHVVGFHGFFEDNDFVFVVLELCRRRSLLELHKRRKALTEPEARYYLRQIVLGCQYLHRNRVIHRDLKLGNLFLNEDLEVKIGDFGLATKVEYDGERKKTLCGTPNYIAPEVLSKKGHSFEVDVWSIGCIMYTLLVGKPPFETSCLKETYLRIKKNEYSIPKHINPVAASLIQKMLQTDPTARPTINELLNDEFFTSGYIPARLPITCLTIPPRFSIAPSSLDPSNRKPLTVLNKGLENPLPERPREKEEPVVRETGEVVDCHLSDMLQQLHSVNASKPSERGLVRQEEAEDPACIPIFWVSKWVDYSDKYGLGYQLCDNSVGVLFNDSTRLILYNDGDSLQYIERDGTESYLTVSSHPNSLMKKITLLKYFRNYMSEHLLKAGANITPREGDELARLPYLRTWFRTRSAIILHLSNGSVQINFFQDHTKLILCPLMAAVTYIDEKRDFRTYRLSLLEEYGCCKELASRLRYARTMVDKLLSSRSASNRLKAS
TDP1 block: blocks human tyrosyl-DNA phosphodiesterase 1 | recombinant TDP1, AlphaScreen DNA substrate cleavage | actives 0.28% (n = 350,000) | Potency, µM (titrated, usually from 130 µM), for the others: at the highest dose activity change, negative = inhibition, usual class: inhibitors; also: nearly all actives have a fitted effect of over 40% in size
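Signal: AlphaScreen proximity between streptavidin donor and anti-FITC acceptor beads on intact substrate. Reaction: Tdp1 1 nM, substrate 15 nM final, 5 min RT after 15 min compound preincubation.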
VDR inh: vitamin D3 receptor (human) inhibition; VDR-SRC2-3 peptide fluorescence polarization, 2 h; Potency, µM, inactives show max response, negative = inhibition, hits mostly inhibitors; actives 0.93% (n = 400,000)
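Fluorescence polarization assay of small-molecule disruption of VDR binding to coregulator peptide SRC2-3. Compounds and controls pin-transferred, then read after 2 h incubation at ambient room temperature.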
TDP1 cell CPT: DT40-hTDP1 cell growth loss with CPT. chicken DT40 Tdp1-/-;hTDP1 cells + 20 nM CPT, ATP luminescence, 48 h. Potency, µM (doses to about 46.2 µM), for the others: top-dose activity change, negative = growth inhibition, most hits filed as inhibitors. actives 12% (n = 420,000). AID 686979; also: nearly all actives have a fitted effect of over 55% in size
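Chicken DT40 Tdp1-/- cells stably complemented with human TDP1 were seeded at 400 cells/well in medium containing 20 nM camptothecin, exposed to pin-transferred compounds, and grown at 37 °C for at least 48 hr. Viability was read as ATP luminescence.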
The depositor's hits bear a star. Calls follow the shape of the dose curve; as a rule, active = well fitted curve in the direction sought with a large enough effect; inconclusive = small, poorly fitted or top-dose-only effect, or another doubt; inactive = no such curve, though single readings can be large; an effect the other way counts as inactive or inconclusive. % is scaled to controls: 0 for no effect and ±100 for the full control effect; potency is read from the fitted curve at half-maximal effect.

`CN1CC(=O)N2C(c3cccc([N+](=O)[O-])c3)c3[nH]c4ccccc4c3C[C@H]2C1=O` (stereo not given in full) gave GCN5L2 inh -1%, DT40 TDP1 no CPT 1.8µM*, PLK1 PBD inh 6%, VDR inh 13% and TDP1 cell CPT 1µM*.
`CCCOc1ccc(/C=N/NC(=S)Nc2ccccc2[N+](=O)[O-])c(O)c1` gave GCN5L2 inh -3%, DT40 TDP1 no CPT 5.2µM*, PLK1 PBD inh -3%, TDP1 block 5%, VDR inh -5% and TDP1 cell CPT 5.8µM*.
For COc1ccc(Nc2c([N+](=O)[O-])ccc3c2=NC2(CCCCC2)N=3)cc1 the results were GCN5L2 inh -25%, DT40 TDP1 no CPT 21µM*, PLK1 PBD inh 2%, TDP1 block 12%, VDR inh -3% and TDP1 cell CPT inconclusive.
`Cc1nn(C2CCS(=O)(=O)C2)c(C)c1C=O` (stereo not given) gave GCN5L2 inh -3%, DT40 TDP1 no CPT 21µM*, PLK1 PBD inh 3.4µM*, TDP1 block 6%, VDR inh inconclusive and TDP1 cell CPT inconclusive.
CCC(NC(=O)OCc1ccccc1)C(=O)Oc1ccc2ccc(=O)oc2c1 (stereo not given) was read as GCN5L2 inh -25%, DT40 TDP1 no CPT inconclusive, PLK1 PBD inh 30µM*, VDR inh inconclusive and TDP1 cell CPT inconclusive.
Screening O=C(NCCN1CCOCC1)C1(C(F)(F)F)C/C(=C\CCO)CCCO1 (stereo not given) returned TDP1 block 8% and VDR inh -12%.
Screening CCOC(=O)CC(NC(=O)CCc1c(C)nc2c(-c3ccccc3)c(C)nn2c1C)c1ccc(OC(C)C)cc1 (stereo not given) returned GCN5L2 inh -13%, DT40 TDP1 no CPT inconclusive, TDP1 block -5%, VDR inh -3% and TDP1 cell CPT inconclusive.
`CC(C)Nc1nc(-c2ccccc2)nc(-n2ccnc2)n1` gave GCN5L2 inh 2%, DT40 TDP1 no CPT -27%, PLK1 PBD inh 2%, TDP1 block 8%, VDR inh -13% and TDP1 cell CPT -3%.
Screening COCCNC(=O)C1(C)CCCN(C(=O)c2c(F)ccc(C)c2F)C1 (stereo not given) returned DT40 TDP1 no CPT 0%, PLK1 PBD inh -2% and TDP1 cell CPT -7%.
`COCCN=c1scc(-c2cccs2)n1/N=C/c1ccc(O)c(O)c1O` gave GCN5L2 inh -25%, DT40 TDP1 no CPT inconclusive, PLK1 PBD inh 7.5µM*, TDP1 block 3%, VDR inh -29% and TDP1 cell CPT inconclusive.
Nc1c(C(=O)Nc2ccc(Cl)c(C(F)(F)F)c2)sc2nc(-c3ccncc3)ccc12 was read as GCN5L2 inh 3%, DT40 TDP1 no CPT 10µM*, TDP1 block -2%, VDR inh -1% and TDP1 cell CPT inconclusive.
CCc1ccc(NC(=O)C(=O)NCCc2sc(-c3ccc(C)cc3)nc2C)cc1 was read as GCN5L2 inh -3%, TDP1 block 2% and VDR inh -10%.
For O=C1CCCC(=O)C1CS(=O)(=O)c1ccccc1 the results were GCN5L2 inh -2%, DT40 TDP1 no CPT 8%, PLK1 PBD inh -16%, TDP1 block 0%, VDR inh 40µM* and TDP1 cell CPT -9%.
CCOC(=O)C1=C(COC(=O)/C=C/c2ccc(OC)cc2OC)NC(=O)NC1C (stereo not given) was read as GCN5L2 inh -15%, DT40 TDP1 no CPT 15µM*, PLK1 PBD inh -1%, TDP1 block 9%, VDR inh 1% and TDP1 cell CPT inconclusive.
`COc1ccc(CCNC(=O)C2CC(c3cccc([N+](=O)[O-])c3)=NO2)cc1` (stereo not given) gave GCN5L2 inh -8%, DT40 TDP1 no CPT inconclusive, PLK1 PBD inh 5%, TDP1 block 5%, VDR inh -9% and TDP1 cell CPT -19%.
For CCCC(NCC(=O)Nc1cc(S(=O)(=O)N2CCOCC2)ccc1OC)c1ccccc1 (stereo not given) the results were GCN5L2 inh -11%, DT40 TDP1 no CPT 15µM*, PLK1 PBD inh 0%, TDP1 block 2%, VDR inh -10% and TDP1 cell CPT 16µM*.
`O=C1C2C3c4ccccc4C(c4ccccc43)C2C(=O)N1Cc1cccnc1` (stereo not given) gave GCN5L2 inh -10%, DT40 TDP1 no CPT 18µM*, PLK1 PBD inh -10%, TDP1 block 2%, VDR inh 4% and TDP1 cell CPT inconclusive.
For Cc1[nH]nc(N=CC2=C(O)CC(c3ccco3)CC2=O)c1-c1ccccc1 (stereo not given) the results were GCN5L2 inh -8%, DT40 TDP1 no CPT inconclusive, PLK1 PBD inh -12%, TDP1 block -5%, VDR inh 5% and TDP1 cell CPT inconclusive.
For O=[N+]([O-])c1ccc(Cl)c(/C=N/n2c(COc3ccccc3)n[nH]c2=S)c1 the results were GCN5L2 inh -13%, DT40 TDP1 no CPT 21µM*, PLK1 PBD inh 24µM*, TDP1 block 5%, VDR inh inconclusive and TDP1 cell CPT 18µM*.
For CCOc1ccc(CCNS(=O)(=O)c2cc3c(cc2C)NC(=O)CO3)cc1OCC the results were GCN5L2 inh 4%, DT40 TDP1 no CPT inconclusive, PLK1 PBD inh -3%, VDR inh -23% and TDP1 cell CPT -6%.
CC(C)C(=O)Nc1ccc2nc(SCCOc3ccccc3)sc2c1 was read as GCN5L2 inh -7%, DT40 TDP1 no CPT -28%, TDP1 block 6%, VDR inh 5% and TDP1 cell CPT -25%.
For CCOc1ccccc1-n1c(SC(C)C(=O)NCC2CCCO2)nc2ccccc2c1=O (stereo not given) the results were GCN5L2 inh -2%, DT40 TDP1 no CPT -8%, PLK1 PBD inh -8%, TDP1 block 1%, VDR inh 6% and TDP1 cell CPT inconclusive.
For Cc1cc(N/N=C/c2c(O)ccc3ccccc23)nc(-c2ccccc2O)n1 the results were GCN5L2 inh -8%, DT40 TDP1 no CPT 2.6µM*, PLK1 PBD inh -14%, TDP1 block 5%, VDR inh -17% and TDP1 cell CPT 8.2µM*.
For CC1(C(=O)NS(=O)(=O)C2CC2)CCCN(C(=O)c2ccc3ccccc3c2)C1 (stereo not given) the results were DT40 TDP1 no CPT 0.26µM*, PLK1 PBD inh -10% and TDP1 cell CPT 0.52µM*.
COc1ccccc1CNC(=O)c1cccn1-c1nnc(N2CCCC2)s1 was read as GCN5L2 inh 0%, DT40 TDP1 no CPT inconclusive, TDP1 block -5%, VDR inh 2% and TDP1 cell CPT inconclusive.
For Cc1ccc2c(c1)S(=O)(=O)N(C)C(c1ccccc1)=C2 the results were DT40 TDP1 no CPT inconclusive, PLK1 PBD inh 2%, VDR inh -5% and TDP1 cell CPT 18µM*.
